Data as given in the supplement of paper PMC10849652.
Targets with a hit are over-represented here; the source holds about 8,800 in all. About 0.5% of all pairs of compound and target were hits. Unmarked numbers belong to inactive results.

What was measured:
Assay in all cases: log2 fold change, soluble protein after heating vs DMSO (PISA); higher = thermal stabilisation; K562 lysate, 10 uM; active = over 0.2 and 3.5 SD of the protein, either way, in both replicates (recomputed)
alvocidib = compound: CN1CC[C@H](c2c(O)cc(O)c3c(=O)cc(-c4ccccc4Cl)oc23)[C@H](O)C1 [alvocidib]
How it was run: (§1)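 K562 pellets were dounce-homogenised in PBS pH 7.4 containing 1 mM MgCl2, and the crude extract, at 1 mg/mL protein, was exposed to 10 μM compound for 30 min. Aliquots were heated for 3 min across 48°C-58°C, pooled, brought to 0.5% NP-40 at 4°C and spun at 21,000xg for 90 min, with the supernatant taken as soluble protein. TMTpro 16plex LC-MS/MS with equalised channel sums quantified that protein. Values are log-two fold changes in thermal stability relative to solvent controls, taken from duplicates.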

Tubastatin A = compound: CN1CCc2c(c3ccccc3n2Cc2ccc(C(=O)NO)cc2)C1 [Tubastatin A]
How it was run: as §1

[1] = compound: CNC(=O)C1=CC=CC=C1NC2=NC(=NC=C2Cl)NC3=C(C=C(C=C3)N4CCOCC4)OC
How it was run: as §1

defactinib = compound: CNC(=O)c1ccc(Nc2ncc(C(F)(F)F)c(NCc3nccnc3N(C)S(C)(=O)=O)n2)cc1 [defactinib]
How it was run: as §1

[2] = compound: CNc1nc(-c2ccc3c(N)n[nH]c3c2)cc(N2C[C@@H](C(=O)NC3CCCCC3)CC[C@H]2C)n1
How it was run: as §1

encorafenib = compound: COC(=O)N[C@@H](C)CNc1nccc(-c2cn(C(C)C)nc2-c2cc(Cl)cc(NS(C)(=O)=O)c2F)n1 [encorafenib]
How it was run: as §1

[3] = compound: COC(=O)[C@H](CCSC)NC(=O)C1=C(C=C(C=C1)NC[C@H](CS)N)C2=CC=CC=C2
How it was run: as §1

alisertib = compound: COc1cc(Nc2ncc3c(n2)-c2ccc(Cl)cc2C(c2c(F)cccc2OC)=NC3)ccc1C(=O)O [alisertib]
How it was run: as §1

[4] = compound: COc1cc2nc(-c3cc(F)ccc3O)nc(N[C@@H]3CNC[C@H]3C(C)(C)O)c2cc1OC
How it was run: as §1

gefitinib = compound: COc1cc2ncnc(Nc3ccc(F)c(Cl)c3)c2cc1OCCCN1CCOCC1 [gefitinib]
How it was run: as §1

lapatinib = compound: CS(=O)(=O)CCNCc1ccc(-c2ccc3ncnc(Nc4ccc(OCc5cccc(F)c5)c(Cl)c4)c3c2)o1 [lapatinib]
How it was run: as §1

pictilisib = compound: CS(=O)(=O)N1CCN(Cc2cc3nc(-c4cccc5[nH]ncc45)nc(N4CCOCC4)c3s2)CC1 [pictilisib]
How it was run: as §1

crizotinib = compound: C[C@@H](Oc1cc(-c2cnn(C3CCNCC3)c2)cnc1N)c1c(Cl)ccc(F)c1Cl [crizotinib]
How it was run: as §1

[5] = compound: C[C@H](C1=CC=C(C=C1)C(=O)NC2=C3C=CNC3=NC=C2)N
How it was run: as §1

duvelisib = compound: C[C@H](Nc1ncnc2nc[nH]c12)c1cc2cccc(Cl)c2c(=O)n1-c1ccccc1 [duvelisib]
How it was run: as §1

gandotinib = compound: Cc1cc(Nc2cc(CN3CCOCC3)c3nc(C)c(Cc4ccc(Cl)cc4F)n3n2)n[nH]1 [gandotinib]
How it was run: as §1

tozasertib = compound: Cc1cc(Nc2cc(N3CCN(C)CC3)nc(Sc3ccc(NC(=O)C4CC4)cc3)n2)n[nH]1 [tozasertib]
How it was run: as §1

doramapimod = compound: Cc1ccc(-n2nc(C(C)(C)C)cc2NC(=O)Nc2ccc(OCCN3CCOCC3)c3ccccc23)cc1 [doramapimod]
How it was run: as §1

bafetinib = compound: Cc1ccc(NC(=O)c2ccc(CN3CC[C@H](N(C)C)C3)c(C(F)(F)F)c2)cc1Nc1nccc(-c2cncnc2)n1 [bafetinib]
How it was run: as §1

[6] = compound: Cc1cccc(CC(=O)N2CCc3c2ccc(-c2cn(C)c4ncnc(N)c24)c3F)n1
How it was run: as §1

UniProt Q9BRZ2, sequence (Q9BRZ2 whole entry, looked up): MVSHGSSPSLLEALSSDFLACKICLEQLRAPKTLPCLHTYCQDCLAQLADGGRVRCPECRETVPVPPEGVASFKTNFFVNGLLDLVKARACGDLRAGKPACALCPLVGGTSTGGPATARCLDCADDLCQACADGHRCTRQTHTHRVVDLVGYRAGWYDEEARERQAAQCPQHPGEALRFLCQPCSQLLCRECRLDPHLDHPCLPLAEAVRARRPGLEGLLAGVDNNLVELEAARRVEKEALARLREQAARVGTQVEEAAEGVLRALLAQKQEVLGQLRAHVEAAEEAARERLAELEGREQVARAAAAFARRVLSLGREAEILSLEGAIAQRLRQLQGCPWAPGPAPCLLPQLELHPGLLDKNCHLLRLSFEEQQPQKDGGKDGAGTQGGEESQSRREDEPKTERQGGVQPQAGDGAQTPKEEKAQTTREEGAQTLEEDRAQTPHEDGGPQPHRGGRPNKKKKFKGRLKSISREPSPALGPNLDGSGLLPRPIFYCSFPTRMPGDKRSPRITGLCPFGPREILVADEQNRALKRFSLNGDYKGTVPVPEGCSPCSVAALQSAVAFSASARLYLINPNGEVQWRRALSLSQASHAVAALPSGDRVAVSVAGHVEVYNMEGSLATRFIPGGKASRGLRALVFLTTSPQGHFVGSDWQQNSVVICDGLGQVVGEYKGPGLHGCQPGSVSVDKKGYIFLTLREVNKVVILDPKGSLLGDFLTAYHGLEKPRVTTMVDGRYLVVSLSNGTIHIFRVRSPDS
UniProt Q96Q05, sequence (Q96Q05 whole entry, looked up): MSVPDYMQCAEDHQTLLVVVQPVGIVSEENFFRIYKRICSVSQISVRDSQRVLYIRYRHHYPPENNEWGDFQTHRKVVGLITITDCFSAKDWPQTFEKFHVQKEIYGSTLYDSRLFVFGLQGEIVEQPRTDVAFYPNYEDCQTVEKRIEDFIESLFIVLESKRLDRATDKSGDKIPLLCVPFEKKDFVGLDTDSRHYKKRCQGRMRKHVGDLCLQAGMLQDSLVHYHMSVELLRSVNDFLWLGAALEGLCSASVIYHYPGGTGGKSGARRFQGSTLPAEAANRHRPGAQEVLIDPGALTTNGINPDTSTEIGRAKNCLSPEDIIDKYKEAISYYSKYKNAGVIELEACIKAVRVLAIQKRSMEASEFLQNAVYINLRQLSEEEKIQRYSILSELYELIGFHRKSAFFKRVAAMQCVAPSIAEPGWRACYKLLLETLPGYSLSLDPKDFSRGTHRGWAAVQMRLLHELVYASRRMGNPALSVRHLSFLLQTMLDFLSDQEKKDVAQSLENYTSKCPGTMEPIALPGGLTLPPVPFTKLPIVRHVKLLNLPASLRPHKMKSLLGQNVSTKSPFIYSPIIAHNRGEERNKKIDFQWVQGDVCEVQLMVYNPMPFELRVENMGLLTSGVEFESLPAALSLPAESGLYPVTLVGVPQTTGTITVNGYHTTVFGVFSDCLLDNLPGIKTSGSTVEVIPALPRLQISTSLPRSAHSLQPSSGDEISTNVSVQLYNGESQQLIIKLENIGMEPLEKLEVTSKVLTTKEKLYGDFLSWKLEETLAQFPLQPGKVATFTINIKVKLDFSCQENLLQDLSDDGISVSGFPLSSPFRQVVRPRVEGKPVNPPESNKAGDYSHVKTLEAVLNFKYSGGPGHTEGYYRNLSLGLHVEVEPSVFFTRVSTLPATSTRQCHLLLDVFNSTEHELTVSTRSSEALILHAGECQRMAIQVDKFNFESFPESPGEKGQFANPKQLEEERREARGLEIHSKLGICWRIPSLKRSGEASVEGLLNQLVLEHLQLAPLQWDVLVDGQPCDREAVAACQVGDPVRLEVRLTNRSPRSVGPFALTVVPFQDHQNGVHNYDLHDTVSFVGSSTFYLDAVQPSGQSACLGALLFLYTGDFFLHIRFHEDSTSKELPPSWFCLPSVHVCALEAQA
UniProt Q15813, sequence (Q15813 whole entry, looked up): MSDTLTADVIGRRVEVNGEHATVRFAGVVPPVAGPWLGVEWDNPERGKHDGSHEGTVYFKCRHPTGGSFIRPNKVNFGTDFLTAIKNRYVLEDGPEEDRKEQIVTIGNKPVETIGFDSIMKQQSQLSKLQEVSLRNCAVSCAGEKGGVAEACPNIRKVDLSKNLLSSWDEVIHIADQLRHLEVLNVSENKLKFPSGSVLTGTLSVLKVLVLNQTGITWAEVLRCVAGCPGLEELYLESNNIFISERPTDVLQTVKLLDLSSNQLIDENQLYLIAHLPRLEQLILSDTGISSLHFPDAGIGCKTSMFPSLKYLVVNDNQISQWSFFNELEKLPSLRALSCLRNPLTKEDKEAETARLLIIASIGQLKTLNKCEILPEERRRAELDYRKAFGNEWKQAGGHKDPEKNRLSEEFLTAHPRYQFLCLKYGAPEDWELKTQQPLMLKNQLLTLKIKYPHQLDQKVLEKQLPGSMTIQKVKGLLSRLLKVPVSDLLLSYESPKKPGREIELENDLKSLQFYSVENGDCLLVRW
UniProt Q5TEJ8, sequence (Q5TEJ8 whole entry, looked up): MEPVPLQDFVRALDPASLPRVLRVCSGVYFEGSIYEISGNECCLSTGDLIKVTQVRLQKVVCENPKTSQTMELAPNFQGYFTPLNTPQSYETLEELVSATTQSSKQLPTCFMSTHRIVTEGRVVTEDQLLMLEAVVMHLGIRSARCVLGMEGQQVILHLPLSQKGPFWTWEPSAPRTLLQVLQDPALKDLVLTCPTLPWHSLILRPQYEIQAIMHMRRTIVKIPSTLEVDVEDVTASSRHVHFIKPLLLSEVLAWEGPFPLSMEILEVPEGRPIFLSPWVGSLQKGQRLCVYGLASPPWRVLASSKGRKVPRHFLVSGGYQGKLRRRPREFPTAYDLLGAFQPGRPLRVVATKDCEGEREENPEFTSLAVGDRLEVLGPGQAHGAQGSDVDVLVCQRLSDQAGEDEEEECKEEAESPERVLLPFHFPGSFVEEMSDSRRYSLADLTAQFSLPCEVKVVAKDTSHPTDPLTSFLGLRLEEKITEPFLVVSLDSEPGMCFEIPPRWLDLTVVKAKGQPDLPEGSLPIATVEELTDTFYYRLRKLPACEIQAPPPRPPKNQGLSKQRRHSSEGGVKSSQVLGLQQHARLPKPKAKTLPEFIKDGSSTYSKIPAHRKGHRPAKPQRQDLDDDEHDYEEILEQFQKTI
UniProt Q96K49, sequence (Q96K49 whole entry, looked up): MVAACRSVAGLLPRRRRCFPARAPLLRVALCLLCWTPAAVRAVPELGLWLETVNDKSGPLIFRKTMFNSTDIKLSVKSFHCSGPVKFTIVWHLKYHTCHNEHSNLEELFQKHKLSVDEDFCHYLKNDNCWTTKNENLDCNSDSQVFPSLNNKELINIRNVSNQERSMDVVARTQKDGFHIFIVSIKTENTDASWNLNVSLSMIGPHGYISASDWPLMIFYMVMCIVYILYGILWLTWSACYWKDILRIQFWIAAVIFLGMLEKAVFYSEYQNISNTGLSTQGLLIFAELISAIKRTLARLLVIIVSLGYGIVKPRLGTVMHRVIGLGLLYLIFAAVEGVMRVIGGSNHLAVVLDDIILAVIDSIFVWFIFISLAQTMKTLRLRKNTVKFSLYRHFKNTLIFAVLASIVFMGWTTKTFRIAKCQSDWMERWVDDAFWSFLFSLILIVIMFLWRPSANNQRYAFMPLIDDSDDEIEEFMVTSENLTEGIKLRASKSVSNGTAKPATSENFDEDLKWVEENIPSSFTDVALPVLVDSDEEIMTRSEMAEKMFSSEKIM
UniProt Q9UJT0, sequence (Q9UJT0 whole entry, looked up): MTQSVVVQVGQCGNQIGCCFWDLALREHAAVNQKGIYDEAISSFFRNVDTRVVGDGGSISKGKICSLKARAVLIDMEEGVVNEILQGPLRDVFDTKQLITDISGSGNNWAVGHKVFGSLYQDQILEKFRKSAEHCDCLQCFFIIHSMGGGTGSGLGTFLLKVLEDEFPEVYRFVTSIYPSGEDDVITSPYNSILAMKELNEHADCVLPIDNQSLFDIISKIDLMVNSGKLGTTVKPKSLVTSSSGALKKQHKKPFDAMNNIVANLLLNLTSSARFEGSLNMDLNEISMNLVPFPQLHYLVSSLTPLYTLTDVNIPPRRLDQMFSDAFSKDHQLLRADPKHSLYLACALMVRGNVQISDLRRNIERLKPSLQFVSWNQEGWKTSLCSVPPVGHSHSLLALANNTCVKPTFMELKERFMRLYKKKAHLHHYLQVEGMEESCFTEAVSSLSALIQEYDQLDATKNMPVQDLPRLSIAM
UniProt Q04726, sequence (Q04726 whole entry, looked up): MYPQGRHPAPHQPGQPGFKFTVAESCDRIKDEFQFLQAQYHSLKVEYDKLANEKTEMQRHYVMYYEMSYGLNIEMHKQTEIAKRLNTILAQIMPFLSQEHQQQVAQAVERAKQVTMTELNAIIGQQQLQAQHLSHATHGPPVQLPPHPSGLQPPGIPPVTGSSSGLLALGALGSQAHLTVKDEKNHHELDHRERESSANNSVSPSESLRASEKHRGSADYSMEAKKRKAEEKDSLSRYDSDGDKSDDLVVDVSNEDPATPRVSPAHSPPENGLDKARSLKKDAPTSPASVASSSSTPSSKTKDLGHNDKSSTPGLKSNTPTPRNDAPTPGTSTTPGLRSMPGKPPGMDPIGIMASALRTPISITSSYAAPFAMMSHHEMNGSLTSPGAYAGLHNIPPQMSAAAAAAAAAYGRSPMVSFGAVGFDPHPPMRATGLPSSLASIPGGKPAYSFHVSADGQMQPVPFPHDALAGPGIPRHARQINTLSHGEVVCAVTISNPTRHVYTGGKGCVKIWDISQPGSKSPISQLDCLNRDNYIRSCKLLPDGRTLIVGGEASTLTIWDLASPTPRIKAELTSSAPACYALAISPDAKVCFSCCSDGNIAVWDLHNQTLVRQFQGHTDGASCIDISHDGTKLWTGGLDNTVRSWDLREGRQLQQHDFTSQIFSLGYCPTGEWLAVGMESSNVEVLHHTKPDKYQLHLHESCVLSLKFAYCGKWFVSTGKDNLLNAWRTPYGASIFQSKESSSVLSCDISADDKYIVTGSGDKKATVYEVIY

| Target | log2 fold change (alvocidib) | log2 fold change (Tubastatin A) | log2 fold change [1] | log2 fold change (defactinib) | log2 fold change [2] | log2 fold change (encorafenib) | log2 fold change [3] | log2 fold change (alisertib) | log2 fold change [4] | log2 fold change (gefitinib) | log2 fold change (lapatinib) | log2 fold change (pictilisib) | log2 fold change (crizotinib) | log2 fold change [5] | log2 fold change (duvelisib) | log2 fold change (gandotinib) | log2 fold change (tozasertib) | log2 fold change (doramapimod) | log2 fold change (bafetinib) | log2 fold change [6] |
| --- | --- | --- | --- | --- | --- | --- | --- | --- | --- | --- | --- | --- | --- | --- | --- | --- | --- | --- | --- | --- |
| TLE3 isoform 4 (UniProt Q04726) | 0.023 | 0.002 | -0.013 | 0.004 | 0.024 | 0.014 | -0.019 | -0.016 | 0.002 | -0.037 | -0.01 | 0.008 | 0.003 | 0.004 | -0.015 | 0 | -0.029 | -0.016 | 0.1 | -0.048 |
| TUBE1 (UniProt Q9UJT0) | 0.06 | -0.001 | 0.062 | 0.107 | -0.027 | 0.036 | -0.108 | 0.052 | -0.009 | -0.005 | -0.008 | -0.005 | 0.095 | 0.214 | -0.01 | -0.076 | 0.054 | -0.034 | -0.066 | -0.029 |
| TTI1 (UniProt O43156) | 0 | -0.163 | 0.015 | 0.022 | -0.035 | 0.022 | 0.026 | -0.013 | -0.011 | -0.016 | -0.011 | -0.044 | -0.11 | -0.075 | -0.005 | -0.113 | 0.028 | 0.045 | -0.016 | 0.056 |
| THEMIS2 (UniProt Q5TEJ8) | -0.036 | -0.069 | 0.024 | 0.028 | 0 | -0.027 | 0.023 | 0.052 | -0.159 | 0.025 | -0.052 | 0.029 | -0.025 | 0.004 | -0.026 | -0.001 | 0.006 | -0.042 | -0.059 | 0.065 |
| TRAPPC9 isoform 2 (UniProt Q96Q05) | -0.017 | -0.128 | 0.002 | -0.011 | -0.075 | 0.022 | -0.015 | -0.036 | 0.021 | -0.017 | -0.02 | 0.012 | -0.084 | -0.053 | -0.038 | -0.037 | 0.037 | 0.029 | -0.026 | 0.021 |
| TMEM87B (UniProt Q96K49) | 0.035 | 0.044 | -0.035 | -0.032 | -0.045 | -0.055 | 0.017 | 0.004 | 0.031 | 0.018 | -0.044 | 0.147 | -0.017 | 0.004 | 0.039 | -0.077 | 0.068 | 0.026 | 0.126 | 0 |
| TBCE (UniProt Q15813) | -0.008 | -0.162 | -0.026 | 0.031 | -0.028 | -0.008 | 0.265 (active) | -0.008 | -0.006 | -0.006 | -0.019 | -0.039 | -0.042 | -0.002 | 0.025 | -0.034 | -0.004 | 0.001 | 0.033 | 0.039 |
| TRIM56 (UniProt Q9BRZ2) | -0.013 | -0.13 | 0.067 | 0.008 | -0.059 | 0.068 | -0.21 | 0.04 | 0.001 | -0.01 | 0.001 | -0.002 | -0.002 | 0.085 | 0.003 | -0.071 | 0 | 0.023 | -0.132 | 0.085 |
